# PubChem BioAssay (Tox21)
# Unmarked numbers belong to inactive results. Results filed as inconclusive are left out. Where a call stands in place of a potency, no number is given. Activity calls are given as the source filed them. Unless noted, calls come from the whole dose curve; as a rule, active = well fitted curve in the direction sought with a large enough effect in the repeat runs; inconclusive = weak or mixed curves; inactive = no such curve, though single readings can be large; an effect the other way counts as inactive or inconclusive. Where a SMILES comes first, the peptide text is derived from it.
# Assays:
# [1] = qHTS assay to identify small molecule agonists of the TGF-beta/Smad signaling pathway (AID 1346859; active = well fitted activation curve with a large enough effect in the signal ratio in the repeat runs, not every such curve was filed as active; the % refers to the signal ratio; note: series mostly up to about 77 µM)
# In short: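 SBE-bla HEK293T cells plated overnight, then compound exposure for 5 h at 37 C. Beta-lactamase reporter read with LiveBLAzer B/G FRET substrate after 2 h at room temperature, fluorescence at 405 nm excitation, 460/530 nm emission.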
# [2] = target: Thyrotropin-releasing hormone receptor (Homo sapiens) (UniProt P34981); assay: qHTS assay to identify small molecule antagonists of the thyrotropin-releasing hormone receptor (TRHR) signaling pathway (AID 1346877; active = well fitted inhibition curve with a large enough effect in the repeat runs, not every such curve was filed as active; note: series mostly up to about 51 µM)
# In short: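 Intracellular calcium fluorescence, read kinetically every second over 3 min, reports TRH-evoked signalling in HEK293 cells carrying TRHR. Test compounds were added 5 min ahead of a 1 nM TRH challenge.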
# [3] = target: Thyrotropin-releasing hormone receptor (Homo sapiens) (UniProt P34981); assay: qHTS assay to identify small molecule agonists of the thyrotropin-releasing hormone receptor (TRHR) signaling pathway (AID 1346891; calls by dose curve; note: series mostly up to about 58 µM)
# In short: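 HEK293 cells expressing TRHR plated 18 h at 37 C/5% CO2, calcium dye-loaded 2 h at 37 C, then compound added (agonist mode); kinetic calcium fluorescence read 3 min at 1 s intervals; 15 concentrations in triplicate.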
# [4] = Human pregnane X receptor (PXR) small molecule agonists, qHTS cell viability counter screen (AID 1346977); note: nearly all actives have a fitted effect of over 50% in size
# In short: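 PXR-Luc HepG2 cells (2,000/well, 5% charcoal-stripped FBS) preincubated 5 hr, then exposed to compounds 24 hr at 37 C. Viability read in the same wells by CellTiter-Fluor fluorescence, reagent added at 23 hr, 1 hr incubation.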
# [5] = Caspase-3/7 induction in HepG2 cells by small molecules, qHTS assay (AID 1346978); note: nearly all actives have a fitted effect of over 15% in size
# In short: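 Wild-type HepG2 cells, 2,000/well, settled 5 hr at 37 C and 5% CO2, then compound-treated for 17 hr; caspase-3/7 activity read by luminescent Caspase-Glo 3/7 after 30 min at room temperature.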
# [6] = Caspase-3/7 induction in CHO-K1 cells by small molecules, qHTS cell viability counter screen (AID 1346979); note: nearly all actives have a fitted effect of over 35% in size
# In short: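 Wild-type CHO-K1 cells (1,500/well) treated with compound after 5 h plating; after 16 h at 37C, viability read as CellTiter-Fluor fluorescence following 1 h reagent incubation, in the same wells as the caspase read.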
# [7] = Caspase-3/7 induction in HepG2 cells by small molecules, qHTS cell viability counter screen (AID 1346981); note: series mostly up to about 92 µM; nearly all actives have a fitted effect of over 30% in size
# In short: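 HepG2, WT, 2,000 cells/well; 5 hr pre-incubation 37 C/5% CO2; compound pin-transferred from DMSO; 16 hr exposure; CellTiter-Fluor, 1 hr; fluorescence read.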
# [8] = target: Nuclear receptor subfamily 1 group I member 2 (Homo sapiens) (UniProt O75469); assay: Human pregnane X receptor (PXR) small molecule agonists, qHTS assay (AID 1346982); note: nearly all actives have a fitted effect of over 35% in size; note: potency is the fitted concentration of half-maximal effect
# In short: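 Luciferase signal from ONE-Glo (30 min, room temperature) measured activation of hPXR-driven CYP3A4 reporter expression in PXR-Luc HepG2 cells treated with compounds for 24 hr at 37 C.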
# [9] = target: Cytochrome P450 2D6 (Homo sapiens) (UniProt P10635); assay: Cytochrome P450 Family 2 Subfamily D Member 6 (CYP2D6) small molecule antagonists: luciferase reporter qHTS assay (AID 1671196); note: nearly all actives have a fitted effect of over 50% in size; note: potency is the fitted concentration of half-maximal effect
# In short: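 Read-out is luminescence from luciferin formed by CYP2D6 turnover of a proluciferin substrate, recorded as relative luminescence units. Reactions ran 1 h at room temperature after NADPH regeneration solution was added.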
# [10] = target: Cytochrome P450 2C9 (Homo sapiens) (UniProt P11712); assay: Cytochrome P450 Family 2 Subfamily C Member 9 (CYP2C9) small molecule antagonists: luciferase reporter qHTS assay (AID 1671198); note: nearly all actives have a fitted effect of over 50% in size; note: potency is the fitted concentration of half-maximal effect
# In short: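 P450-Glo proluciferin substrate with CYP2C9 enzyme; 10 min RT preincubation, then NADPH regeneration 1 h at 37C; luciferin detection reagent 20 min RT, luminescence in relative luminescence units.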
# [11] = target: Cytochrome P450 1A2 (Homo sapiens) (UniProt P05177); assay: Cytochrome P450 Family 1 Subfamily A Member 2 (CYP1A2) small molecule antagonists: luciferase reporter qHTS assay (AID 1671199); note: nearly all actives have a fitted effect of over 50% in size; note: potency is the fitted concentration of half-maximal effect
# In short: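 P450-Glo CYP1A2, 1536-well qHTS: enzyme/proluciferin substrate + cpd (DMSO), 10 min RT; NADPH regen, 1 h RT; detection reagent, 20 min; luminescence, RLU.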
# [12] = target: Voltage-gated inwardly rectifying potassium channel KCNH2 (Homo sapiens) (UniProt Q12809); assay: Human Ether-a-go-go-Related Gene (hERG) channel small molecule antagonists: fluorescence cell-based qHTS assay (AID 1671200)
# In short: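 hERG-U2OS cells plated overnight at 37 C, loaded with FluxOR II dye 1 h at RT in dark; after 10 min, thallium stimulus added. Fluorescence (480/540 nm) read kinetically for 2 min at 1 s intervals.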
# [13] = target: Cytochrome P450 3A4 (Homo sapiens) (UniProt P08684); assay: Cytochrome P450 Family 3 Subfamily A Member 4 (CYP3A4) small molecule antagonists: luciferase reporter qHTS assay (AID 1671201)
# In short: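 P450-Glo CYP3A4 luminescent assay: compounds preincubated 10 min at room temperature with enzyme and proluciferin substrate, NADPH regeneration added, 1 h room-temperature reaction, stopped with luciferin detection reagent; luminescence read after 20 min. Ketoconazole positive control.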
# [14] = target: Cytochrome P450 2C19 (Homo sapiens) (UniProt P33261); assay: Cytochrome P450 Family 2 Subfamily C Member 19 (CYP2C19) small molecule antagonists: luciferase reporter qHTS assay (AID 1671197); note: nearly all actives have a fitted effect of over 65% in size; note: potency is the fitted concentration of half-maximal effect
# In short: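 First, compounds are pinned into enzyme-substrate mix and held 10 min at room temperature. Second, NADPH regeneration solution is added and plates incubate 1 h at 37C. Third, detection reagent is added and luminescence read after 20 min.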
# [15] = Caspase-3/7 induction in CHO-K1 cells by small molecules, qHTS assay (AID 1346980); note: nearly all actives have a fitted effect of over 15% in size
# In short: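 Wild-type CHO-K1 cells exposed to compounds for 17hr at 37 C, 5% CO2. Caspase-3/7 activity then measured by Caspase-Glo 3/7 luminescence after 30min at room temperature.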
# [16] = target: Nuclear receptor subfamily 1 group I member 2 (Rattus norvegicus) (UniProt Q9R1A7); assay: Rat pregnane X receptor (rPXR) activation by small molecules, qHTS assay (AID 1346983); settings: rPXR luciferase reporter cells, One-Glo luminescence, 24 h; stronger effect = higher value; note: nearly all actives have a fitted effect of over 20% in size
# In short: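 Cell-based rPXR activation assay: rPXR cells, 2,000 per well, rested 5hr at 37 C, then exposed to compounds in DMSO for 24 hr at 37 C. Luciferase activity read by One-Glo luminescence after 30 min at room temperature.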
# [17] = target: Nuclear receptor subfamily 1 group I member 2 (Homo sapiens) (UniProt O75469); assay: CYP3A4 induction through human pregnane X receptor (PXR) by small molecules, qHTS assay (AID 1346984); note: nearly all actives have a fitted effect of over 40% in size
# In short: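 Luminescence readout: luciferase signal after One-Glo (30 min, room temperature), following 3 h at 37C with 3uM final Luciferin-IPA P450 substrate. Cells were DPX-2 (HepG2, PXR/CYP3A4-luc co-transfected) dosed for 24 h.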
# [18] = target: Nuclear receptor subfamily 1 group I member 2 (Homo sapiens) (UniProt O75469); assay: Human pregnane X receptor (PXR) activation by small molecules, qHTS assay (AID 1346985); note: nearly all actives have a fitted effect of over 40% in size
# In short: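 DPX-2 cells (HepG2 co-transfected with a PXR response element and a CYP3A4-promoter luciferase construct) were seeded at 2,000 per well, rested 5 hr at 37C, then exposed to DMSO-dissolved compounds for 24 hr. Activation was read as luciferase luminescence.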
# Thyrotropin-releasing hormone receptor (Homo sapiens), sequence (P34981 whole entry, looked up): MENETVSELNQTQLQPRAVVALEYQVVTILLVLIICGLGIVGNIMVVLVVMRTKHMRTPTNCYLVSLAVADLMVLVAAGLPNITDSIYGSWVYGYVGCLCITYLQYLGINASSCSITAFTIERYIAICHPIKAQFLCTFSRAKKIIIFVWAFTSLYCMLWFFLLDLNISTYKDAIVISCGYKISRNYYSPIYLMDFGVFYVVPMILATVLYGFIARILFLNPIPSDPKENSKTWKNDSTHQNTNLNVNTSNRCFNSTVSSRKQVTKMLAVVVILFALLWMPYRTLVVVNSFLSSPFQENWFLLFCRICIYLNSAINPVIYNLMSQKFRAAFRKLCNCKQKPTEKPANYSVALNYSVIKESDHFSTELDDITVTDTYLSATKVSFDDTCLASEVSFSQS
# Nuclear receptor subfamily 1 group I member 2 (Homo sapiens), sequence (O75469 whole entry, looked up): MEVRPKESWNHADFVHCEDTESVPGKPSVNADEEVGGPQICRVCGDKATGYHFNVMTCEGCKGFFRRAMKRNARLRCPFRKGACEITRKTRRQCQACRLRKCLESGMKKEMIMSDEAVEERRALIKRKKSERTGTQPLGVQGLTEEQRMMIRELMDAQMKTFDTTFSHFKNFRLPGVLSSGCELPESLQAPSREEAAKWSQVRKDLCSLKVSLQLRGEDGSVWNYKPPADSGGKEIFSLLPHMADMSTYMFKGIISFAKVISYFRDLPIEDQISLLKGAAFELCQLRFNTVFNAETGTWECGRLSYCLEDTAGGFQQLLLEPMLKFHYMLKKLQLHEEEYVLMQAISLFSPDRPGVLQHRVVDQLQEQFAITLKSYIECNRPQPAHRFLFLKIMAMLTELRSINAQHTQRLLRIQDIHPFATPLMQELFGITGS
# Cytochrome P450 1A2 (Homo sapiens), sequence (P05177 whole entry, looked up): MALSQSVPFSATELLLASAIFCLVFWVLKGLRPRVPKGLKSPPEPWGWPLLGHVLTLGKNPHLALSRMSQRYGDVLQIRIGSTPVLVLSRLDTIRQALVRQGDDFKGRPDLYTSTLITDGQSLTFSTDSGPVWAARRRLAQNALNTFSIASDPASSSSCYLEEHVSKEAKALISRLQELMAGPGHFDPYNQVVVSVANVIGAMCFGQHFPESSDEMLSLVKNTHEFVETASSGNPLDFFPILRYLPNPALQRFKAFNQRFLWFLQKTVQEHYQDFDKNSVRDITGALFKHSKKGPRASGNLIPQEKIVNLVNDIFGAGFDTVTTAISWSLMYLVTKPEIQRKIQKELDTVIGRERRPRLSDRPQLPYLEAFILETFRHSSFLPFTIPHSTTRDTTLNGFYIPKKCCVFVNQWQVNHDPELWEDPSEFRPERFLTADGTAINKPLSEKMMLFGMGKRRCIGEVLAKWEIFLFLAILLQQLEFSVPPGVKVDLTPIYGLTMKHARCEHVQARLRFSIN
# Cytochrome P450 3A4 (Homo sapiens), sequence (P08684 whole entry, looked up): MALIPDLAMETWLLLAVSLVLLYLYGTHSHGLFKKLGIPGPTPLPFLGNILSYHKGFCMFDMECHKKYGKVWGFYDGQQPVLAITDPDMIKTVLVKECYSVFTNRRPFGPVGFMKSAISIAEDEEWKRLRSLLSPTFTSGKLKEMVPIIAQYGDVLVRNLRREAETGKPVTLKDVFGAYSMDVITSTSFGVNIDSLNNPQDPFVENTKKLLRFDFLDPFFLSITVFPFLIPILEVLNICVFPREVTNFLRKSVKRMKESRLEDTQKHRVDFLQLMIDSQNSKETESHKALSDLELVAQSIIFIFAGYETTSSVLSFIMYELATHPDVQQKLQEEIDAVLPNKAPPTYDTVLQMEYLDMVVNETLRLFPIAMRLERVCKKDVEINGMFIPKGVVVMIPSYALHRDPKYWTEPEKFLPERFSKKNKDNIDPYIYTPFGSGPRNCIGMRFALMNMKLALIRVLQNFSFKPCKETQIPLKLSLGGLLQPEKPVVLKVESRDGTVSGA
# Voltage-gated inwardly rectifying potassium channel KCNH2 (Homo sapiens), sequence (Q12809 whole entry, looked up): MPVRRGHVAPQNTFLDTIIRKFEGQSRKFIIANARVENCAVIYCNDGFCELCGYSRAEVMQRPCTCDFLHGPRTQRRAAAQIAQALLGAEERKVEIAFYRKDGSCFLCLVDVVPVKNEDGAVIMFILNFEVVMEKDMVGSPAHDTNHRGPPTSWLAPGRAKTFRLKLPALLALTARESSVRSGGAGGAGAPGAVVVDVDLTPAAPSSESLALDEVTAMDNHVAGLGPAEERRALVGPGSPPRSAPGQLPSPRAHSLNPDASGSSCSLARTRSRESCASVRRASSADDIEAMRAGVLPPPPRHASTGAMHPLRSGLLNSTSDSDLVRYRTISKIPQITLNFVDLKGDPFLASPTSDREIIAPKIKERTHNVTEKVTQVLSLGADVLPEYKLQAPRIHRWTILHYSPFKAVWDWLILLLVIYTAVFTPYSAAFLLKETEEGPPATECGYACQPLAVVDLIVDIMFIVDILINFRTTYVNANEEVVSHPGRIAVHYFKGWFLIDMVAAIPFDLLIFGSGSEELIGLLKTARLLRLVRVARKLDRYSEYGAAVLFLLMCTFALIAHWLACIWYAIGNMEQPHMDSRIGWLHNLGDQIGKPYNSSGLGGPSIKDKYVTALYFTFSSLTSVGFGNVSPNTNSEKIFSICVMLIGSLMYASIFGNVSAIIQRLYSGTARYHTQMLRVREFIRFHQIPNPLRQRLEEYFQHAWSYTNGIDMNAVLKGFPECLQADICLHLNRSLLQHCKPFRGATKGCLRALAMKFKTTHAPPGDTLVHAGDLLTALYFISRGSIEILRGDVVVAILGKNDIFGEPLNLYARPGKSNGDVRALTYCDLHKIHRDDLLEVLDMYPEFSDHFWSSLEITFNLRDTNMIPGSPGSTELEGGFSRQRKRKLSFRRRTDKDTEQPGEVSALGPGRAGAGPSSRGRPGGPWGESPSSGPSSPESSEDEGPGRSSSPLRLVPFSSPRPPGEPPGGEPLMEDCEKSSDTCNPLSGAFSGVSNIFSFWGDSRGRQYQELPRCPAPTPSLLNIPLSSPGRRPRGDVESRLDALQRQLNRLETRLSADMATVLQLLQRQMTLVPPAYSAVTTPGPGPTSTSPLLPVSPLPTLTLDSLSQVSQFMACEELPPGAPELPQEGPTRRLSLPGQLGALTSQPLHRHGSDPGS
# Cytochrome P450 2D6 (Homo sapiens), sequence (P10635 whole entry, looked up): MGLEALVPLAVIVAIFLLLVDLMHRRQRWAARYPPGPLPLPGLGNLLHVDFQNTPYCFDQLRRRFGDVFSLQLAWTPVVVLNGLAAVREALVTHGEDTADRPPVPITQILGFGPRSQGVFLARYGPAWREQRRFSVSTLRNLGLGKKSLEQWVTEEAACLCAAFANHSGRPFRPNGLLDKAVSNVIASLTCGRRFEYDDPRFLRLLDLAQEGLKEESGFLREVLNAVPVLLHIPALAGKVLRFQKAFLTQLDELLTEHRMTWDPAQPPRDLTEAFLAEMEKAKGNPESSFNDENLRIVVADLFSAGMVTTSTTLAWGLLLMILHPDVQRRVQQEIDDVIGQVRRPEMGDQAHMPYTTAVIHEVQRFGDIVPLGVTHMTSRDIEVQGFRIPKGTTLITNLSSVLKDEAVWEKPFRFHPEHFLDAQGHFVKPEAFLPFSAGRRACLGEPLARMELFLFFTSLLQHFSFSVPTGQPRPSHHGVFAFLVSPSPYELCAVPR
# Cytochrome P450 2C9 (Homo sapiens), sequence (P11712 whole entry, looked up): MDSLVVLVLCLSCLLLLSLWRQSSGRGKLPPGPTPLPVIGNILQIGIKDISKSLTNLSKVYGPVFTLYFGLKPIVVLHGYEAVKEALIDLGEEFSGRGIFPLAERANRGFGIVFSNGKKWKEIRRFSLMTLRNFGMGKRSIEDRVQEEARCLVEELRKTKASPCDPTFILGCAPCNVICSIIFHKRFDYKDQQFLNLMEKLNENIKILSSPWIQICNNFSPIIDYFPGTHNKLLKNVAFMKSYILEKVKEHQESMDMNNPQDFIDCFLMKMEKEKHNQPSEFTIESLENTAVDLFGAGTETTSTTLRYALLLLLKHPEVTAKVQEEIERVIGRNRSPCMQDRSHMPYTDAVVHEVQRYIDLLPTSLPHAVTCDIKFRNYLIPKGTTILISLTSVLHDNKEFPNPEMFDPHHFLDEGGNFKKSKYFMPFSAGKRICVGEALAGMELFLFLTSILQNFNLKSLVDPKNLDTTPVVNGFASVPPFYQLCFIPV
# Cytochrome P450 2C19 (Homo sapiens), sequence (P33261 whole entry, looked up): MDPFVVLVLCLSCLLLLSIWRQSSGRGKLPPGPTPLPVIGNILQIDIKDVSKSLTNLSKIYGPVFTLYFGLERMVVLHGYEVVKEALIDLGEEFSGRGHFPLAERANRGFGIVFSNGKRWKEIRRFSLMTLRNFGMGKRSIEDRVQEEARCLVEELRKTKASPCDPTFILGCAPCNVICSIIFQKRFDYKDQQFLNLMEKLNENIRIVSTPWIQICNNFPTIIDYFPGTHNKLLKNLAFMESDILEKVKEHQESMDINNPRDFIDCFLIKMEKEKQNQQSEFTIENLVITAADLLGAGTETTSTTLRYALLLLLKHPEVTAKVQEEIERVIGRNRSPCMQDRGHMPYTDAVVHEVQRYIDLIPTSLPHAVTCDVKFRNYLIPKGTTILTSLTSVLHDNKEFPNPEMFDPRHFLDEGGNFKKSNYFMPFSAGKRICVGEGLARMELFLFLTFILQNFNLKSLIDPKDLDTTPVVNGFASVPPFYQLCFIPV
# Nuclear receptor subfamily 1 group I member 2 (Rattus norvegicus), sequence (Q9R1A7 whole entry, looked up): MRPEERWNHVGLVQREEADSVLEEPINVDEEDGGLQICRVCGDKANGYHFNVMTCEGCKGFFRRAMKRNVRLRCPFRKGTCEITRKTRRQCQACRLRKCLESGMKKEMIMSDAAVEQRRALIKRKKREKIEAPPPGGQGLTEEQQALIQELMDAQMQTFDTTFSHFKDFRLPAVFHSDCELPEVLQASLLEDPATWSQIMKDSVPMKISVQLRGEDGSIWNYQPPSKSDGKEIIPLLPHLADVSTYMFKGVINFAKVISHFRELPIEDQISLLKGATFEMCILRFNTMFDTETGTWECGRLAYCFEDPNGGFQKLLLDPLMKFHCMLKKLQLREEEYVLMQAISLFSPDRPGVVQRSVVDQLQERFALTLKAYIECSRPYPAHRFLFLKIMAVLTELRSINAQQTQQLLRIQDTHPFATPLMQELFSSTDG
SMILES,outcome [1],outcome [2],outcome [3],outcome [4],outcome [5],Potency [6],outcome [7],Potency [8],Potency [9],Potency [10],Potency [11],Potency [12],Potency [13],Potency [14],outcome [15],max activation [16] [%],Potency [17],Potency [18]
Cc1c(C(=O)c2c[nH]n(C)c2=O)ccc(S(C)(=O)=O)c1C1=NOCC1,inactive,inactive,inactive,inactive,inactive,inactive,inactive,inactive,inactive,12.9 µM (active),14.5 µM (active),inactive,inactive,,,,,
COC(=O)c1cc(Cl)cc(Cl)c1,inactive,inactive,inactive,inactive,inactive,inactive,inactive,inactive,inactive,inactive,,inactive,inactive,inactive,,,,
CCCCCC(C)O (centres undefined),inactive,inactive,inactive,inactive,,inactive,inactive,inactive,inactive,inactive,inactive,inactive,inactive,inactive,inactive,,,
N#CCC(=O)NN,inactive,inactive,inactive,inactive,inactive,inactive,inactive,inactive,inactive,inactive,inactive,inactive,inactive,,,-4.95,inactive,inactive
CCCCOCCOC(=O)COc1ccc(Cl)cc1Cl,inactive,inactive,inactive,inactive,inactive,,inactive,inactive,inactive,,20 µM (active),inactive,inactive,79.6 µM (active),inactive,,,
CC(=O)N[C@@H](CO)C(=O)N[C@@H](CC(=O)O)C(=O)N[C@@H](CCCCN)C(=O)N1CCC[C@H]1C(=O)O (Ac-SDKP-OH),inactive,inactive,inactive,inactive,inactive,inactive,inactive,inactive,inactive,,inactive,inactive,inactive,inactive,,,,
CCC(C(=O)OCCN1CCOC(c2ccccc2)C1C)c1ccccc1 (centres undefined),inactive,inactive,inactive,inactive,,inactive,inactive,33.5 µM (active),5.49 µM (active),4.9 µM (active),inactive,inactive,,1.38 µM (active),inactive,,,
NCc1ccc(S(N)(=O)=O)cc1,inactive,inactive,inactive,inactive,inactive,inactive,inactive,inactive,,,inactive,inactive,inactive,,,-0.0614,inactive,inactive
